{"source": "PubChem BioAssay (NCI)", "note": "Compounds without any hit were thinned out: in the full panel of roughly 83,000, 20% have a hit.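 Cells were grown in 96-well plates and exposed to the test compound at a single concentration for 48 hours; results are reported as percent growth, with values below 10 considered active.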 Unmarked numbers belong to inactive results. Active and inactive are the calls of the source.", "data": [{"tested_on": "HL-60(TB) leukemia", "assay": "NCI-60 one-dose screen, 48 h (100 = growth as untreated, 0 = no growth, -100 = all killed)", "conditions": "10 µM unless noted", "values": [{"smiles": "CC1(C)CC[C@]2(CO)CC[C@]3(C)C(=CC[C@@H]4[C@@]5(C)CCNCC(C)(C)[C@@H]5CC[C@]43C)[C@@H]2C1", "growth": "23.5%"}, {"smiles": "COc1cc(Cl)cc(-c2nn(-c3cccc(NC(=O)c4ccc(N5CCOCC5)c(C(F)(F)F)c4)c3)cc2-c2ccncc2)c1", "growth": "2.73% (active)"}, {"smiles": "COc1ccc(S(=O)(=O)NCCCNc2nccc(-c3c(-c4cccc([N+](=O)[O-])c4)nc4sccn34)n2)cc1", "growth": "22.9%"}, {"smiles": "C=C(C)[C@@H]1CC[C@]2(C(=O)NC(COC(=O)C(Cl)Cl)(COC(=O)C(Cl)Cl)COC(=O)C(Cl)Cl)CC[C@]3(C)[C@H](CC[C@@H]4[C@@]5(C)CC[C@H](OC(C)=O)C(C)(C)[C@@H]5CC[C@]43C)[C@@H]12", "growth": "16.7%"}, {"smiles": "CC(=O)OC/C(C)=C\\CC(C)COC(C)=O", "note": "(configuration not stated)", "growth": "101%"}, {"smiles": "C=C1C(=O)O[C@H]2[C@H]1CC/C(COC(=O)CCCCCCCC(=O)OC/C1=C/CC[C@@]3(C)O[C@H]3[C@H]3OC(=O)C(=C)[C@@H]3CC1)=C\\CC[C@@]1(C)O[C@@H]21", "growth": "-18.3% (active)"}, {"smiles": "O=c1cc/c(=N\\Nc2ccccc2)c(=O)/c1=N/Nc1ccccc1", "growth": "138%"}, {"smiles": "Brc1ccc(-c2cn3ccnc3c(-c3ccc(Br)cc3)n2)cc1", "growth": "30.2%"}, {"smiles": "C[C@]12CCc3c(ccc4cc(O)ccc34)[C@@H]1CC[C@H]2O", "growth": "86.7%"}, {"smiles": "C/C(=N\\NC(N)=S)C(C)(C)O", "growth": "102%"}, {"smiles": "CC(=O)C(/C=N/C(N)=O)=C(/C)O", "growth": "104%"}, {"smiles": "CCOC(=O)C1=C(c2ccccc2)N=C2N(c3ccccc3)N=C(C(C)=O)N2C1c1ccc(F)cc1", "note": "(configuration not stated)", "growth": "89.8%"}, {"smiles": "COc1cccc2c1O/C(=C\\c1c([N+](=O)[O-])ncn1C)C2=O", "growth": "95.8%"}, {"smiles": "CCOC(=O)c1ccc(C(C)(C)C)cc1", "growth": "90.4%"}, {"smiles": "O=C(C[n+]1cccc2ccccc21)c1ccc(O)c(O)c1", "growth": "-20% (active)"}, {"smiles": "CN(C)CCOc1ccc2c(c1)C(=O)/C(=C\\c1ncc([N+](=O)[O-])n1C)C2", "growth": "-51.8% (active)"}, {"smiles": "CCCCCCCCCCCCCCCCC(=O)O", "growth": "101%"}, {"smiles": "CC1=CC(=NN=c2cc(C)n([O-])c(C)c2)C=C(C)[N+]1=O", "growth": "37.6%"}, {"smiles": "CSC1=CC(=O)c2ccccc2C1=O", "growth": "-49.5% (active)"}, {"smiles": "COc1ccc(C/C(=C(\\C)c2ccc(OCCN3CCCC3)cc2)c2ccc(OCCN3CCCC3)cc2)cc1", "growth": "-58.1% (active)"}, {"smiles": "CC(=O)Nc1c(Cl)cc2c(c1Cl)Cc1cc([N+](=O)[O-])ccc1-2", "growth": "96.3%"}, {"smiles": "COc1cccc(/C=C/C(=O)c2cc3c(N)c(C(=O)Nc4cccc5ccccc45)sc3nc2C)c1", "growth": "3.98% (active)"}, {"smiles": "CCCCn1c(-c2cccc(OC)c2)nc2cc(OC)c(OC)cc2c1=O", "growth": "78.3%"}, {"smiles": "NC(=S)N/N=C1\\c2ccccc2-c2c(F)c(F)c(F)c(F)c21", "growth": "44.4%"}, {"smiles": "O=c1cn[nH]c2ccc(Br)cc12", "growth": "85.5%"}, {"smiles": "c1ccc2[nH]c(-c3ccc(-c4nccc5c4[nH]c4ccccc45)cc3)nc2c1", "growth": "-42.1% (active)"}, {"smiles": "CC(=O)O.[In]", "growth": "93.4%"}, {"smiles": "Cn1cc(-c2csc(-c3c[nH]c4ccc(F)cc34)n2)c2cnccc21", "growth": "-59.4% (active)"}, {"smiles": "CCCCCc1ccc(S(=O)(=O)Nc2ccc3nc(N)oc3c2)cc1", "growth": "28.9%"}, {"smiles": "CN1C(=O)NC(c2ccc3c(c2)OCO3)C=C1c1ccccc1", "note": "(configuration not stated)", "growth": "99%"}, {"smiles": "CCOc1nc(-c2ccccc2)cc2c(O)c(C(=O)N/N=C/c3ccc(N(C)C)cc3)[nH]c(=O)c12", "growth": "111%"}, {"smiles": "N#C/C(=C\\N1C(=O)/C(=C/c2cccc([N+](=O)[O-])c2)SC1=S)c1nc2ccccc2s1", "growth": "94.5%"}, {"smiles": "O=C1CSC(c2ccccc2O)N1c1nnc(Cn2ccnc2)o1", "note": "(configuration not stated)", "growth": "24.9%"}, {"smiles": "CCc1nnc(NC(=O)c2ccoc2COc2ccccc2)s1", "growth": "19.3%"}, {"smiles": "COc1ccc(NC(=O)COCCOCCNC[C@@H]2C(=O)O[C@H]3[C@H]2CC/C(COC(=O)OC/C2=C/CC[C@@]4(C)O[C@H]4[C@H]4OC(=O)[C@@H](CN(C)C)[C@@H]4CC2)=C\\CC[C@@]2(C)O[C@@H]32)c(O)c1C(N)=O", "growth": "-48.2% (active)"}, {"smiles": "CCCC/C=N/NC(=S)NCc1ccccc1", "growth": "105%"}, {"smiles": "Cc1cc(CSc2ccccc2C(=O)N2CC=C(c3ccccc3)CC2)on1", "growth": "87.7%"}]}]}
